Most compounds without a hit are left out; they make up all but 4.1% or so of the library.
CFTR F508del cor: F508del CFTR correction, initial screen, CFBE line, single point; CFBE cells, YFP halide quenching; stimulated with forskolin plus potentiator P3; % fluorescence drop versus neutral controls; activity (quench increase), % at 7.58 µM; hit rate 0.36% among 350,000;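 active means mean added fluorescence quench of at least 8% versus neutral control, with both replicates also reaching 8%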;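 further: cells transiently co-express mutant CFTR-F508del with the halide-sensitive YFP; corrector assay measuring rescue of mutant channel to the surface after 24 h compound exposure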
ALR H2O2 inh: inhibitors of human ALR sulfhydryl oxidase, primary screen, biochemical, H2O2 detection, HRP-luminol luminescence, single point; FAD-linked sulfhydryl oxidase ALR (Homo sapiens), P55789; purified ALR, DTT oxidation; inhibition, % (test concentration not listed); hit rate 3.8% among 290,000;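 active means mean replicate inhibition above about 79%, with every replicate also reaching it, limit read from the data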
Target sequence (P55789 whole entry, looked up): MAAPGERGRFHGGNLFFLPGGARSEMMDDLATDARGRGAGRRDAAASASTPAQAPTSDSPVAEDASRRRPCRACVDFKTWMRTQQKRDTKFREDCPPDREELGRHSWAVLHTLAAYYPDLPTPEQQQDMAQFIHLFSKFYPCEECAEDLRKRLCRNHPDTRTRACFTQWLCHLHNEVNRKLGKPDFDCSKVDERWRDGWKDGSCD
NSD2 HMT inh: NSD2 histone methyltransferase inhibitors, primary screen, biochemical, AlphaScreen, single concentration, set 2; Histone-lysine N-methyltransferase NSD2 (Homo sapiens), O96028; NSD2 peptide methylation, 120 min; inhibition, % at 12.5 µM; hit rate 0.54% among 310,000; AID 743445, 2014; in the data active means inhibition above about 50%
PglD inh: C. jejuni PglD acetyltransferase inhibitors, primary screen, biochemical, DTNB colorimetric, single point; UDP-N-acetylbacillosamine N-acetyltransferase PglD (Campylobacter jejuni); purified PglD enzyme, DTNB colorimetric CoA detection; inhibition, % at 12.5 µM; hit rate 0.098% among 360,000; AID 602405, 2012; in the data active means inhibition above about 16%, passing the limit was not always enough
CASP6 VEID inh: human caspase-6 inhibitors, primary screen, biochemical, VEID-R110 fluorescence, single point, set 2; AID 686996, 2013; inhibition, % at 12.5 µM; hit rate 0.53% among 350,000; purified caspase-6, Z-VEID-R110 cleavage fluorescence; P55212;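 active means mean inhibition across replicates at least about 35%, with every replicate also reaching that limit, limit read from the data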;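 further: 0% = median of neutral control wells and 100% = no fluorescence left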
Target sequence (P55212 24-179 limits assumed): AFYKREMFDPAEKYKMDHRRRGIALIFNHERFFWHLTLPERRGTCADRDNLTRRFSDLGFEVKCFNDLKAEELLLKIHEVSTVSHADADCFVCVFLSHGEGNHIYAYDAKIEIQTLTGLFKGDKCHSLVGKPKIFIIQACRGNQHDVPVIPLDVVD
Target sequence (P55212 194-293 limits assumed): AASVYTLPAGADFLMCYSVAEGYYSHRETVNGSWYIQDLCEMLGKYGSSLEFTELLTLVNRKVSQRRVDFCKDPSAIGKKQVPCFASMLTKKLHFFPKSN
Env fusion inh: inhibitors of HIV-1 Env-driven cell-cell fusion, primary screen, HeLa-JRFL effector, CEM21 target cells, luciferase | hit rate 1.1% among 360,000 | inhibition, % at 12.3 µM | AID 651610, 2012;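 active means mean replicate inhibition score of at least 50 and every replicate individually at or above 50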;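 further: 0% = plate neutral controls and 100% = maraviroc near 300 nM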
Active calls of the source: *; i = inactive; ? = inconclusive; · = no result shown; ! = repeats disagree; [ ] = another dose, or the depositor's remark.

SMILES	CFTR F508del cor	ALR H2O2 inh	NSD2 HMT inh	PglD inh	CASP6 VEID inh	Env fusion inh
C[C@H](O)[C@@H]1C(=O)N2CCc3c([nH]c4ccccc34)[C@@H]2C[C@@H]1N(C)C(=O)Nc1cccc2ccccc12	-0.3	·	·	-1.8	82.1*	-7.4
COc1ccccc1CNC(=O)C[C@H]1CC[C@@H]2[C@H](COC[C@@H](O)CN2Cc2ccc3c(c2)OCO3)O1	-1.7	·	·	-1.3	2.0	-11.2[16.7 µM]
Cn1cccc1C(=O)Nc1ccc(N2CCOCC2)cc1	-0.3	96.8*	-0.5	-0.8	-4.5	·
O=C(CSc1ccc2c(c1)OCCO2)NCc1ccco1	·	97.8*	0.1	11.1	·	26.0
CN1[C@@H]2Cn3c(ccc(-c4cccnc4)c3=O)[C@H]1[C@@H](C(=O)N1CCC(Cc3ccccc3)CC1)[C@@H]2CO	0.8	·	·	-3.1	0.7	·
CC(C)NC(=O)Nc1ccc2c(c1)C(=O)N([C@@H](C)CO)C[C@@H](C)[C@H](CN(C)C(=O)CCC(F)(F)F)OCCCC[C@H](C)O2	-0.5	·	·	0.4	-2.3	5.4[16.7 µM]
C=C(C)C(=O)Nc1cccc(C2=NOC3(C2)C[C@@H](C(N)=O)N(C(=O)/C=C/CC)C3)c1 (stereo not given in full)	-2.5	·	·	5.3	44.1*	10.2
COc1ccc(N2CCN(CC(O)COC(c3ccc(F)cc3)c3ccc(F)cc3)CC2)cc1 (stereo not given)	1.6	23.5	6.8	3.2	1.1	-7.0
c1ccc(N2CCN(c3nc4ccccc4n4cnnc34)CC2)cc1	-2.4	97.4*	·	-2.4	-3.4	-0.4
CC(=O)Nc1cccc(-c2cn3ccc(C)cc3n2)c1	0.3	?	-0.1	·	2.5	-38.6
CN1C(=O)c2cc(NC(=O)Cc3ccccc3)ccc2OC[C@@H]2O[C@@H](CC(=O)O)CC[C@@H]21	0.0	·	·	-4.1	-1.7	-5.3[16.7 µM]
COc1ccc(-c2n[nH]c(C)c2-c2ccc(Cl)cc2)c(O)c1	·	21.5	-1.4	·	·	·
CCCN1C[C@@H](C)[C@H](OC)CN(C)C(=O)c2ccc(NC(=O)c3cnccn3)cc2OC[C@@H]1C	-2.4	·	·	7.8	0.1	·
C=C(c1ccc(O)cc1)c1ccc(O)cc1	·	98.4*	2.3	-4.7	·	·
O=C(CSc1nc2ccccc2[nH]1)Nc1ccc2c(c1)OCCO2	·	99.1*	1.5	4.6	·	·
CC(Nc1cc(C)cc(C)c1)=[N+](C)CCNS(=O)(=O)c1ccc(Cl)cc1	0.7	0.4	0.6	-1.5	-1.0	60.9*
Cc1oc(=O)c(NC(=O)c2cccc(Cl)c2)cc1C(=O)c1ccccc1	·	97.5*	2.5	8.4	7.1	-247.2
O=C(O)c1cnn2c1C(=O)N(Cc1cccs1)CC2	0.4	-5.1	8.4	·	63.7*	3.6
NC(=S)NNC(=O)COc1ccccc1O	1.1	89.0*	·	2.0	-0.8	1.1
Cc1ccn2cc(-c3cccc(S(=O)(=O)N4CC(C)OC(C)C4)c3)nc2c1 (stereo not given)	1.6	97.1*	24.2	3.3	1.6	-8.1
CCS(=O)(=O)Nc1ccc2c(c1)C(=O)N(C)C[C@@H](OC)[C@@H](C)CN(Cc1ccccn1)[C@@H](C)CO2	-1.4	·	·	·	1.7	-0.4[16.7 µM]
O=C(NCC(F)(F)F)[C@H]1[C@H](CO)[C@H]2Cn3c(cccc3=O)[C@H]2N1C(=O)C1CCC1	1.1	·	·	-0.6	2.4	·
C/C=C/c1ccc([C@@H]2[C@H](CO)N(C(C)=O)C23CN(C(=O)c2ccc(F)cc2)C3)cc1	-0.1	·	·	·	6.4	·
C[C@H](CO)N1C[C@H](C)[C@H](CN(C)S(=O)(=O)c2cccs2)Oc2c(NC(=O)c3ccncc3)cccc2C1=O	0.9	·	·	3.2	-0.3	·
NC(=S)Nc1cccc(-c2n[nH]c(=S)o2)c1	-0.7	·	0.5	·	5.1	-0.3
SMILES	CFTR F508del cor	ALR H2O2 inh	NSD2 HMT inh	PglD inh	CASP6 VEID inh	Env fusion inh
Cc1ccc(OCCOC(=O)c2c(-c3ccccc3)noc2C)cc1	0.3	-2.4	-11.5	-3.1	1.1	27.1
O=C(c1ccccc1)c1ccc(OCC(O)CN2CCN(S(=O)(=O)N3CCCCC3)CC2)cc1 (stereo not given)	·	·	-0.6	0.7	·	60.4*
COc1ccc(NC(=O)CNS(=O)(=O)c2ccc3nc(C)sc3c2)c(OC)c1	·	98.8*	-7.0	·	·	·
COc1ccc2c3c(n(C)c2c1)[C@H](CO)N(Cc1cccc(Cl)c1)CC31CCN(C(C)=O)CC1	2.0	·	·	·	11.4	·
CCCNC(=O)Nc1ccc2c(c1)C(=O)N(C)C[C@H](OC)[C@H](C)CN(C(C)=O)[C@@H](C)CO2	-0.5	·	·	10.8	0.1	-5.7[16.7 µM]
COc1ccc(Nc2ncc(C(=O)O)c3ccccc23)cc1	·	-25.4	0.3	-12.2	·	-37.8
c1ccc(COc2ccc(-c3cc4nc(NCCOc5ccccc5)ccn4n3)cc2)cc1	5.0	·	-0.8	0.4	-4.0	42.6*
O=c1c2ccccc2nc(SCc2nc3ccccc3s2)n1Cc1ccco1	·	87.2*	-1.8	-0.5	·	37.1
Cc1nc2cc(-c3ccccc3)sc2c(=O)n1N	-2.5	-13.2	5.8	·	0.3	64.4*
COc1cc(/C=C(/C(=O)c2cccs2)c2nc3ccccc3[nH]2)cc(OC)c1O	·	99.7*	·	1.0	5.6	-80.1
COc1ccc(NC(=O)N(C)C[C@@H]2Oc3c(NS(=O)(=O)c4ccccc4)cccc3C(=O)N([C@@H](C)CO)C[C@H]2C)cc1	0.9	·	·	·	·	6.7[16.7 µM]
Cc1nc(NS(=O)(=O)c2ccccc2C)c2c3c(sc2n1)CCC3	·	97.1*	3.1	·	·	·
CCCCOc1ccc(CC(=O)NO)cc1	2.6	90.6*	·	1.2	·	5.8
C[C@H]1CN([C@@H](C)CO)C(=O)c2cccc(NC(=O)Nc3ccccc3)c2O[C@@H]1CN(C)Cc1ccc(Cl)c(Cl)c1	1.2	·	·	-0.3	0.8	62.1*[16.7 µM]
COc1cc(/C=N/NC(=O)Cn2nnc3ccccc32)ccc1O	2.5	92.2*	-0.1	·	1.9	5.1
COc1cc(/C=C/C(=O)OCC(=O)N2CC3(C)CC2CC(C)(C)C3)ccc1O (stereo not given)	·	99.1*	-0.4	·	·	14.6
CS(=O)(=O)Nc1ccc2c(c1)[C@@H]1C[C@H](CC(=O)NCC(F)(F)F)O[C@@H](CO)[C@@H]1O2	-1.0	·	·	6.3	-0.5	-10.6[16.7 µM]
Fc1ccc(NC(=S)N/N=C/c2ccc(F)c(F)c2)cc1	-0.9	·	16.7	·	4.4	0.5
CCCCCc1ccc(CC(=O)N2CCOCC2)cc1	-1.2	-5.9	-1.5	0.9	50.3*	-2.6
COc1cc(/C=C/C(=O)OCC(=O)N2CCC(C)CC2)ccc1O	-2.0	99.1*	0.4	-4.7	-0.3	·
C[C@@H]1CN([C@H](C)CO)C(=O)Cc2cc(NS(=O)(=O)c3cccs3)ccc2O[C@H]1CN(C)Cc1ccncc1	2.6	·	·	-0.6	·	5.9[16.7 µM]
CC(C)[C@H](NC(=O)c1ccccc1)C(=O)OCC(=O)c1ccccc1F	0.8	88.4*	2.1	·	3.5	3.8

Compound activity as filed in PubChem.
